PubChem BioAssay AID1345085 (National Center for Advancing Translational Sciences (NCATS), 2018)
Inconclusive results are not listed. Unmarked numbers belong to inactive results. Activity calls are given as the source filed them. The call rests on the fitted dose curve; in most records, active means well fitted cell-killing curve with a large enough effect; inconclusive means small, poorly fitted or top-dose-only effect, or effect the other way; inactive means no such curve, though single readings can be large or run the other way.

Test system: Es-2
Assay: Confirmatory qHTS for gynecologic anti-cancer compounds from libraries of approved drugs and bioactive compounds; further: nearly all actives have a fitted effect of over 55% in size
Conditions: gynecologic cancer cell panel viability, ATPlite luminescence, 48 h; series mostly up to 57.6 µM
How it was run: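 Viability is measured as ATP-dependent luciferase light using ATPlite, read 15 min after reagent addition at room temperature. Compounds, in DMSO, span 57.5 uM down to 0.977 nM over 11 threefold steps for 48 h.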
On the % scale 0 is the no-effect control and ±100 the full control effect; potency means the concentration at half of the fitted maximal effect.

Compound	Potency	activity change, negative = viability loss
C[C@]12CCC(=O)C=C1[C@@H]1C[C@@H]1[C@H]1[C@@H]3[C@@H]4C[C@@H]4[C@@]4(CCC(=O)O4)[C@@]3(C)CC[C@@H]12	inactive	
COc1cc(F)c(F)c(Nc2ccc(I)cc2F)c1NS(=O)(=O)C1(CC(O)CO)CC1 (configuration not stated)	3.85 µM (active)	
Cc1ccc(C(=O)Nc2ccc(CN3CCN(C)CC3)c(C(F)(F)F)c2)cc1C#Cc1cnc2cccnn12	6.11 µM (active)	
Cn1cnc([N+](=O)[O-])c1Sc1ncnc2nc[nH]c12	15.3 µM (active)	
Cc1cc(CN2CCN(c3c(Br)cnc4nc(-c5ccc(N6CCN(C)CC6)cc5)[nH]c34)CC2)no1	7.69 µM (active)	
Nc1nccc(Oc2ccc(NC(=O)c3c[nH]cc(-c4ccc(F)cc4)c3=O)cc2F)c1Cl	34.3 µM (active)	
COc1cc(N2CCC(N3CCN(C)CC3)CC2)ccc1Nc1ncc(Cl)c(Nc2ccccc2S(=O)(=O)C(C)C)n1	24.3 µM (active)	
COc1cccc2c1C(=O)c1c(O)c3c(c(O)c1C2=O)C[C@@](O)(C(=O)CO)C[C@@H]3O[C@H]1C[C@H](N)[C@H](O)[C@H](C)O1	1.72 µM (active)	
CC[C@H](Nc1ncnc2nc[nH]c12)c1nc2cccc(F)c2c(=O)n1-c1ccccc1		8.76% [at 10.7 µM]
CN(C)CCC(CSc1ccccc1)Nc1ccc(S(=O)(=O)NC(=O)c2ccc(N3CCN(Cc4ccccc4-c4ccc(Cl)cc4)CC3)cc2)cc1[N+](=O)[O-] (configuration not stated)	4.85 µM (active)	
CN(C)CC/C=C1\c2ccccc2COc2ccccc21	inactive	
CC(=O)O[C@H]1C(=O)[C@@]2(C)[C@H]([C@H](OC(=O)c3ccccc3)[C@]3(O)C[C@H](OC(=O)[C@H](O)[C@@H](NC(=O)c4ccccc4)c4ccccc4)C(C)=C1C3(C)C)[C@]1(OC(C)=O)CO[C@@H]1C[C@@H]2O	0.0819 µM (active)	
COc1cc2c(Oc3ccc(-c4cnc(Nc5ccc(F)cc5)n(C)c4=O)cc3F)ccnc2cc1OCCCN1CCOCC1	inactive	
Cc1cc(C(=O)N2CCN(c3cccc(Cl)c3)CC2)n(-c2ccccc2)n1	2.43 µM (active)	
Fc1cc(-c2cccc3ncc(-c4cnn(C5CCNCC5)c4)nc23)cc(F)c1CN1CCOCC1	21.7 µM (active)	
CC(C)Oc1ccc(C(=O)NC(CNC(=O)CN(C)C)Cc2ccc(-c3cn4cccc(C(C)O)c4n3)cc2)cc1Cl (configuration not stated)	0.385 µM (active)	
O=C(c1ccc(F)c(F)c1Nc1ccc(I)cc1F)N1CC(O)([C@@H]2CCCCN2)C1	17.2 µM (active)	
N=C(N)c1ccc(OCCCCCOc2ccc(C(=N)N)cc2)cc1	inactive	
CCOC(=O)C1=C(C)NC2=C(C(=O)CC(C)(C)C2)C1c1ccc(-c2ccccc2)cc1 (configuration not stated)	inactive	

Compound	Potency	activity change, negative = viability loss
CC[C@]1(O)C[C@H]2CN(CCc3c([nH]c4ccccc34)[C@@](C(=O)OC)(c3cc4c(cc3OC)N(C=O)[C@H]3[C@@](O)(C(=O)OC)[C@H](OC(C)=O)[C@]5(CC)C=CCN6CC[C@]43[C@@H]65)C2)C1	0.432 µM (active)	
CC[C@@]1(O)C(=O)OCc2c1cc1n(c2=O)Cc2c-1nc1ccccc1c2/C=N/OC(C)(C)C	0.0153 µM (active)	
CCN1CCN(Cc2ccc(-c3cc4c(NC(C)c5ccccc5)ncnc4[nH]3)cc2)CC1 (configuration not stated)	27.3 µM (active)	
CN(C[C@@H]1COCCO1)S(=O)(=O)Nc1ccc2ccc3ncc(-c4cnn(C)c4)cc3c(=O)c2c1	inactive	
CCN(CC)CCCC(C)Nc1ccnc2cc(Cl)ccc12 (configuration not stated)	inactive	
Cc1nc(N)nc(N)c1-c1ccc(Cl)c(Cl)c1	1.37 µM (active)	
CN1C(=O)C(Cc2c[nH]c3ccccc23)NC1=S (configuration not stated)	inactive	
Cc1cc(SCc2sc(-c3ccc(C(F)(F)F)cc3)nc2C)ccc1OCC(=O)O	inactive	
COc1cc2c(c(OC)c1OC)-c1ccc(OC)c(=O)cc1[C@@H](NC(C)=O)CC2	0.0708 µM (active)	
NC(=O)Nc1cc(-c2cccc(F)c2)sc1C(=O)NC1CCCNC1 (configuration not stated)	0.344 µM (active)	
CN(C)C(CCOc1cccc2ccccc12)c1ccccc1 (configuration not stated)	inactive	
CNC(=O)c1ccccc1Sc1ccc2c(/C=C/c3ccccn3)n[nH]c2c1	19.3 µM (active)	
C#C[C@]1(O)CC[C@H]2[C@@H]3CCC4=CC(=O)CC[C@@H]4[C@H]3CC[C@@]21CC	inactive	
C[C@@H](Oc1cc(-c2cnn(C3CCNCC3)c2)cnc1N)c1c(Cl)ccc(F)c1Cl	15.3 µM (active)	
NS(=O)(=O)OC[C@@H]1C[C@@H](n2ccc3c(N[C@H]4CCc5ccccc54)ncnc32)C[C@@H]1O	1.72 µM (active)	
CC[C@@]1(O)C(=O)OCc2c1cc1n(c2=O)Cc2cc3c(CN(C)C)c(O)ccc3nc2-1	0.193 µM (active)	
Cc1cnc(Nc2ccc(F)cc2Cl)nc1-c1c[nH]c(C(=O)NC(CO)c2cccc(Cl)c2)c1 (configuration not stated)	inactive	
CC(C)C[C@H](NC(=O)[C@@H](NC(=O)c1cccc(-c2ccccc2)n1)[C@@H](C)O)B(O)O	0.0685 µM (active)	
